Source: the supplement of paper PMC9177965

Each compound was assayed on HT29 RNF43 G659fs (RNF43 659mut, CRISPR-edited) (assay: cell viability activity relative to DMSO (negative = inhibition); higher = more viable cells (less growth inhibition)). Details: 5 µM; 96 h.
Experimental: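 Broad Repurposing Library primary screen at a single dose of 5 uM. HT29 sg-Ctrl and HT29 RNF43 G659fs CRISPR-edited isogenic cells were seeded at 2500 cells/well in 384-well plates in duplicate and treated for 96 h. Viability was read by CellTiter-Glo and reported as % activity relative to DMSO, with MG132 as the positive control (negative = growth inhibition).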
Work on `CC(=O)OC1CC2CCC1(C)C2(C)C` (configuration not stated) yielded a cell viability activity of -28.1%. `COC(=O)[C@]12CCC(C)(C)C[C@H]1[C@H]1C(=O)C=C3[C@@]4(C)C=C(C#N)C(=O)C(C)(C)[C@@H]4CC[C@@]3(C)[C@]1(C)CC2` gave a cell viability activity of -96.8%. Compound `Cc1cc(Nc2cc(N3CCN(C)CC3)nc(/C=C/c3ccccc3)n2)n[nH]1` has a cell viability activity of -74.6%. `Cn1cnc2c(F)c(Nc3ccc(Br)cc3Cl)c(C(=O)NOCCO)cc21` was tested, and the cell viability activity was -71.6%. Work on `CCN(CC)Cc1ccc2cc(COC(=O)Nc3ccc(C(=O)NO)cc3)ccc2c1` yielded a cell viability activity of -91.4%. In the case of `CC(C)(C)c1cnc(CSc2cnc(NC(=O)C3CCNCC3)s2)o1`, the cell viability activity is reported as -81.8%. With `CCN(CC)CCOc1ccc(C(=C(Cl)c2ccccc2)c2ccccc2)cc1` the cell viability activity was -98.4%. Work on `CCCCc1oc2ccccc2c1C(=O)c1cc(I)c(OCCN(CC)CC)c(I)c1` yielded a cell viability activity of -99.4%. `NC(=S)N/N=C/c1ncccc1N` showed a cell viability activity of -58.9%. `CC(C)c1cc(-c2n[nH]c(=O)n2-c2ccc3c(ccn3C)c2)c(O)cc1O` gave a cell viability activity of -87.1%. With `Cn1c(Nc2ccc(C(F)(F)F)cc2)nc2cc(Oc3ccnc(-c4ncc(C(F)(F)F)[nH]4)c3)ccc21` the cell viability activity was -82%. For `NCCCCNCCCN`, the cell viability activity was -26.8%. Compound `COc1cc(N2CCC(N3CCN(C)CC3)CC2)ccc1Nc1ncc(Cl)c(Nc2ccccc2P(C)(C)=O)n1` has a cell viability activity of -82.9%. Work on `COC[C@H](C)NC1CCC(Nc2cc(-c3cccc(NCC4(C#N)CCOCC4)n3)c(Cl)cn2)CC1` (some centres not stated) yielded a cell viability activity of -67.4%. Work on `C[C@@H](Oc1ccc2[nH]nc(/C=C/c3cnn(CCO)c3)c2c1)c1c(Cl)cncc1Cl` yielded a cell viability activity of -87.9%. With `C=CCNC1=C2C[C@@H](C)C[C@H](OC)[C@H](O)[C@@H](C)/C=C(\C)[C@H](OC(N)=O)[C@@H](OC)/C=C\C=C(/C)C(=O)NC(=CC1=O)C2=O` the cell viability activity was -90.1%. For `CN(c1ncccc1CNc1nc(Nc2ccc3c(c2)CC(=O)N3)ncc1C(F)(F)F)S(C)(=O)=O`, the cell viability activity was -83.7%. In the case of `C=CC(=O)Nc1cccc(Oc2nc(Nc3ccc(N4CCN(C)CC4)cc3)ncc2Cl)c1`, the cell viability activity is reported as -46.3%. For `Cc1cn([C@H]2C[C@H](N=[N+]=[N-])[C@@H](CO)O2)c(=O)[nH]c1=O`, the cell viability activity was -29%. With `O=C(CCCCCCC(=O)Nc1cccnc1)NO` the cell viability activity was -42.9%. With `C=C1C(=O)O[C@H]2[C@H]1CC/C(C)=C/CC[C@@]1(C)O[C@@H]21` the cell viability activity was -28.1%. In the case of `Clc1ccc(CSC(Cn2ccnc2)c2ccc(Cl)cc2Cl)cc1` (configuration not stated), the cell viability activity is reported as -38.7%. `FC(F)c1nc2ccccc2n1-c1nc(N2CCOCC2)nc(N2CCOCC2)n1` was tested, and the cell viability activity was -33%. Compound `N#Cc1cc2c(OCC(O)CN3CCN(C(c4ccccc4)c4ccccc4)CC3)cccc2[nH]1` (configuration not stated) has a cell viability activity of -23.9%. Compound `CS(=O)(=O)N1CCN(Cc2cc3nc(-c4cccc5[nH]ncc45)nc(N4CCOCC4)c3s2)CC1` has a cell viability activity of -62.8%. For `CN[C@@H](C)C(=O)N[C@H](C(=O)N1CCC[C@H]1C(=O)N[C@H]1c2ccccc2C[C@H]1OCC#CC#CCO[C@@H]1Cc2ccccc2[C@@H]1NC(=O)[C@@H]1CCCN1C(=O)[C@@H](NC(=O)[C@H](C)NC)C1CCCCC1)C1CCCCC1`, the cell viability activity was -58.1%. Work on `Nc1ncnc2c1c(-c1cccc(OCc3ccccc3)c1)cn2C1CC(CN2CCCC2)C1` (configuration not stated) yielded a cell viability activity of -48%. Compound `Clc1cc(Cl)c(OCC#CI)cc1Cl` has a cell viability activity of -35.5%. `CNCCn1c(=O)c2cc(OC)c(OC)cc2c2cnc3cc4c(cc3c21)OCO4` was tested, and the cell viability activity was -81.7%. For `O=C(c1ccc(-c2ccc(Cl)cc2)o1)N(Cc1ccccn1)c1ccc(N2CCNCC2)cc1`, the cell viability activity was -45.7%. Compound `C[C@@H](CN1CC(=O)NC(=O)C1)N1CC(=O)NC(=O)C1` has a cell viability activity of -48.1%. `COc1ccc(-c2ccc3c(N4CCOC[C@@H]4C)nc(N4CCOC[C@@H]4C)nc3n2)cc1CO` gave a cell viability activity of -71.9%. Work on `CC[C@@]1(O)C(=O)OCc2c1cc1n(c2=O)Cc2cc3c([N+](=O)[O-])cccc3nc2-1` yielded a cell viability activity of -93.9%. `Cc1cc(OCc2nc(-c3ccccc3Cl)cs2)ccc1OCC(=O)O` was tested, and the cell viability activity was -41.6%. `COc1ccc(-c2cc3c(C)nc(N)nc3n([C@H]3CC[C@H](OCCO)CC3)c2=O)cn1` showed a cell viability activity of -94%. With `COC(=O)Nc1nc2cc(C(=O)c3ccccc3)ccc2[nH]1` the cell viability activity was -58.1%. `CS[C@H]1SC[C@H]2C(=O)N(C)[C@@H](C(C)C)C(=O)OC[C@@H](NC(=O)c3cnc4ccccc4n3)C(=O)N[C@@H](C)C(=O)N(C)[C@@H]1C(=O)N(C)[C@@H](C(C)C)C(=O)OC[C@@H](NC(=O)c1cnc3ccccc3n1)C(=O)N[C@@H](C)C(=O)N2C` gave a cell viability activity of -88%.
